# Measurements reported in the supplement of paper PMC8728848.
# The sample as a whole holds a higher share of the strongest signals than the screen did.
# B1: cupB6 (Pseudomonas aeruginosa), Q02SP7 (protein)
# chain: MSMRLFPGRVSLRRRPGAQARQALVLGLCCLTGGQAWALNEVALNCSFGNGKGLPWRVVNELTSGTAKGTVLFARPVSLFLSYKPQASQEAHELVLGGNWSGVGYPGPYGTVASDVKGIGYRISVDAQDGVKRVIPVDNQPHALDKRVTSFSGSTTSDYLQELVLTVDPGELPAGDLKVTSVSGSATLNLWAVDRLKGEASIGSVLAVPADNYPTGVCRKPYSLIGPASIAIGGGPPPPPIPKKCKVEVGREINVKLGSVALKNFPRVNDTSTERSFDISLSECAALAKPEIAFRDKYVSAQQADPTILSLKSGGAAGFGIVVKNGLDQQRIRFDGTPYPMRRVGDSADLPLSAAYIRIGAEGELKAGVADGAAEFTFTFP
# B2: Epa10 (protein)
# chain: MNEKIFRYLTLLFLFELARSLPVEDKLNIKKVFEKRAVDFTPFAHYPRPEGCSSPPNSVSVGLHMNLYNYPYLYVKPSTKGMFTNDTNSDADGETDGDSAGGIEGRAGQCWNPEYQDPNFPRFGYKQYGEFGASDNVNGDISWDHNEFTEGCKPVLAALPPGYNYPDEITFSNFTMVLSGYFKPKTSGVYKFELKADDFILFNFGAKNAFECCNREESIDNFGPYVAYAMWPNQADQELEVYLFEDSYYPLRLFYNNRDYHSKFKIGFYPPGQTTITFDFDGYLFMLDDTGNECRDSIRYRTVCDDKVVDDTTYSTRYSTSMVPGGGSDVITIYYIRMKCEEEDCLGQWDPINNVCYSPDDCADDGGYWNGQMCDQSCKLEGGIVNPDTGDCDKSCIESGGFLDENGNCDTTCRDDGGMLVEGQCDYQCKEAGGILVGDHCDTTCVDSGGKLNEDGTCDHSCRDQGGQLDENGECDTSCKDSGGMLIEGECDTSCKDEGGQLDDNNECINHCKDQGGIIDENGNCDTSCKDSGGKLDESGACDTSCRDDGGIIDENGNCNTTCRDDGGIIVGDHCDTSCRDAGGILIEDHCDTTCRDSGGKLNEDGTCDHSCRDQGGQLDENGKCDYSCKNGGGKLDEDGNCDMSCKENGGKLDENGDCDLSCKEDGGKLDGNGDCDYSCKEEGGVIDESGNCNTTCKDSGGQIIDGECNYGCIEVGGVVIDGECDTSCIDSGGILDGDGNCDRSCIESGGVLEDGACNTTCRDSGGQLNVDGTCDTSCRDDGGMLVEGQCDYQCKEAGGILEDGECVFPPTSSSTSETSSTTDQSSLQSDDSSMESSSTPMDSSTIESSSSEIITSESESESVPIASSSSEVMTSESESESIPILTSSSEIPIASSSSEIPVASSSSEIIIPESESESVPVASSSSEIPIASSSSEIPVASSSSEIPVASSSSEIIIPESESESIPIESTSSEAVSSRSESDSSYPTPTPTTTTITTWPNPIQPTTSNSSPIVSSSTETPGIAESSSRISDLESSRRTSILGDDRTRTRTTITSTITEDGQIITITTTVTGFVPEPTGETEGNGSDDENPENPIENNTDENEFLDPEFTDDIPDDPAGPEDNGNGPVNPEQGNDNDPVNLEDSGNNGAVNPEQAPVNDEDNGGNDPVNPEQDNNNGPANPGQDSTNGSGNSDQIDNNPPTPEENAGDGNSNGNDPADPSRRTSILGDERTRASPGGTSQPTGANGNVNGNSPGANVNGGGTGNSNNNNNNNNNNNNGNAPNGGDGSNGDANQGPSRRTSLLGDERTRAGQAAPTGGSSPDNGIAGDTSNNGGAIVSQQVDDGGAGSPRRTSILGDVRSRTTLNGEVLNFEGSGVRRAVAGNLALPLMMVGLVFNL
# Experiments:
# Experiment in all cases: glycan array binding signal (z-score within array); higher = stronger binding
# Settings in all cases: glycan notation: IUPAC condensed, linker removed
# [1] = biological target: Fuc(a1-2)Gal(b1-3)[Fuc(a1-4)]GlcNAc
# Outline: (§1)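 Glycan array data were curated from 3228 arrays in the Consortium for Functional Glycomics database and kept only where the protein sequence was available. Glycan names were converted to IUPAC-condensed notation, and columns mapping to the same glycan were averaged. The binding signal is a within-array Z-score, averaged across arrays of the same protein sequence at different concentrations or buffers and across linkers. Negative Z-scores can be read as non-binding.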
# [2] = biological target: Fuc(a1-2)Gal(b1-4)Glc6S
# Outline: as §1
# [3] = biological target: Fuc(a1-2)Gal(b1-4)[Fuc(a1-3)]GlcNAc(b1-3)Gal(b1-4)[Fuc(a1-3)]GlcNAc
# Outline: as §1
# [4] = biological target: Fuc(a1-2)Gal6S(b1-4)Glc
# Outline: as §1
# [5] = biological target: Fuc(a1-2)[GalNAc(b1-3)]Gal
# Outline: as §1
# [6] = biological target: Fuc(a1-3)[Gal(b1-4)]Glc6S
# Outline: as §1
# [7] = biological target: Fuc(a1-3)[Gal(b1-4)]GlcNAc(b1-3)GalNAc
# Outline: as §1
# [8] = biological target: Fuc(a1-3)[Gal3S(b1-4)]GlcNAc6S
# Outline: as §1
# [9] = biological target: Gal(a1-2)Gal
# Outline: as §1
# [10] = biological target: Gal(a1-3)Gal
# Outline: as §1
# [11] = biological target: Gal(a1-3)Gal(b1-4)GlcNAc(b1-3)GalNAc
# Outline: as §1
# [12] = biological target: Gal(a1-4)Gal(b1-4)GlcNAc(b1-2)Man(a1-3)[Gal(a1-4)Gal(b1-4)GlcNAc(b1-2)Man(a1-6)]Man(b1-4)GlcNAc(b1-4)GlcNAc
# Outline: as §1
# [13] = biological target: Gal(a1-6)Glc
# Outline: as §1
# [14] = biological target: Gal(b1-4)GlcNAc(b1-2)Man(a1-6)[Man(a1-3)]Man(b1-4)GlcNAc(b1-4)GlcNAc
# Outline: as §1
# [15] = biological target: Gal(b1-4)GlcNAc(b1-3)Gal(b1-4)GlcNAc
# Outline: as §1
# [16] = biological target: Gal(b1-4)GlcNAc(b1-3)[Gal(b1-4)GlcNAc(b1-6)]GalNAc
# Outline: as §1
# [17] = biological target: Gal(b1-4)GlcNAc(b1-6)GalNAc
# Outline: as §1
# [18] = biological target: GalNAc(b1-3)Gal
# Outline: as §1
# [19] = biological target: GalNAc(b1-3)Gal(a1-4)Gal(b1-4)GlcNAc(b1-3)Gal(b1-4)Glc
# Outline: as §1
# [20] = biological target: GlcNAc(b1-2)[GlcNAc(b1-4)]Man(a1-3)[GlcNAc(b1-2)Man(a1-6)]Man(b1-4)GlcNAc(b1-4)GlcNAc
# Outline: as §1
# [21] = biological target: GlcNAc(b1-4)GlcNAc
# Outline: as §1
# [22] = biological target: GlcNAc(b1-6)GalNAc
# Outline: as §1
# [23] = biological target: Man(a1-2)Man(a1-3)Man
# Outline: as §1
# [24] = biological target: Man(a1-2)Man(a1-3)[Man(a1-2)Man(a1-6)]Man(a1-6)[Man(a1-2)Man(a1-2)Man(a1-3)]Man
# Outline: as §1
# [25] = biological target: Man(a1-3)[Man(a1-6)]Man(a1-6)[Man(a1-3)]Man(b1-4)GlcNAc(b1-4)GlcNAc
# Outline: as §1
# [26] = biological target: Neu5Ac(a2-3)Gal(b1-3)GlcNAc(b1-3)Gal(b1-3)GlcNAc
# Outline: as §1
# [27] = biological target: Neu5Ac(a2-3)Gal(b1-3)[Fuc(a1-4)]GlcNAc(b1-3)Gal(b1-3)[Fuc(a1-4)]GlcNAc
# Outline: as §1
# [28] = biological target: Neu5Ac(a2-3)Gal(b1-3)[Neu5Ac(a2-3)Gal(b1-4)]GlcNAc
# Outline: as §1
# [29] = biological target: Neu5Ac(a2-3)Gal(b1-4)GlcNAc(b1-6)[Gal(b1-3)]GalNAc
# Outline: as §1
# [30] = biological target: Neu5Ac(a2-3)Gal(b1-4)[Fuc(a1-3)]GlcNAc(b1-3)GalNAc
# Outline: as §1
# [31] = biological target: Gal3S(b1-4)[Fuc(a1-3)]GlcNAc6S
# Outline: as §1
# [32] = biological target: GlcNAc(a1-3)Gal(b1-4)GlcNAc
# Outline: as §1
# [33] = biological target: GlcNAc(a1-4)Gal(b1-3)GlcNAc
# Outline: as §1
# [34] = biological target: GlcNAc(b1-3)Gal(b1-4)GlcNAc(b1-6)[GlcNAc(b1-3)]Gal(b1-4)GlcNAc
# Outline: as §1
# [35] = biological target: Man(a1-2)Man(a1-2)Man(a1-3)Man
# Outline: as §1
# [36] = biological target: Neu5Ac(a2-3)Gal(b1-3)GlcNAc
# Outline: as §1
# [37] = biological target: Neu5Ac(a2-3)Gal(b1-4)GlcNAc(b1-3)Gal(b1-3)GlcNAc
# Outline: as §1
# [38] = biological target: Neu5Ac(a2-3)Gal(b1-4)[Fuc(a1-3)]GlcNAc
# Outline: as §1
# [39] = biological target: Neu5Ac(a2-6)Gal(b1-4)GlcNAc(b1-2)Man(a1-3)[GlcNAc(b1-2)Man(a1-6)]Man(b1-4)GlcNAc(b1-4)GlcNAc
# Outline: as §1
# [40] = biological target: Neu5Ac(a2-6)Gal(b1-4)GlcNAc(b1-3)Gal(b1-3)GlcNAc
# Outline: as §1
# [41] = biological target: Neu5Ac(a2-8)Neu5Ac(a2-3)[GalNAc(b1-4)]Gal(b1-4)Glc
# Outline: as §1
# [42] = biological target: Neu5Ac9Ac(a2-3)Gal(b1-4)GlcNAc
# Outline: as §1
# [43] = biological target: Neu5Ac9Ac(a2-6)Gal(b1-4)GlcNAc
# Outline: as §1
# [44] = biological target: Neu5Gc(a2-3)Gal(b1-4)GlcNAc(b1-3)Gal(b1-4)GlcNAc(b1-2)Man(a1-3)[Neu5Gc(a2-3)Gal(b1-4)GlcNAc(b1-3)Gal(b1-4)GlcNAc(b1-2)Man(a1-6)]Man(b1-4)GlcNAc(b1-4)GlcNAc
# Outline: as §1
binder,measurement,setting,value
B1,glycan array binding signal (z-score),[1],19.6
same,glycan array binding signal (z-score),[2],0.336
same,glycan array binding signal (z-score),[3],0.023
same,glycan array binding signal (z-score),[4],0.068
same,glycan array binding signal (z-score),[5],-0.269
same,glycan array binding signal (z-score),[6],-0.171
same,glycan array binding signal (z-score),[7],0.027
same,glycan array binding signal (z-score),[8],0.36
same,glycan array binding signal (z-score),[9],-0.079
same,glycan array binding signal (z-score),[10],-0.05
same,glycan array binding signal (z-score),[11],0.099
same,glycan array binding signal (z-score),[12],0.472
same,glycan array binding signal (z-score),[13],-0.09
same,glycan array binding signal (z-score),[14],0.004
same,glycan array binding signal (z-score),[15],-0.185
same,glycan array binding signal (z-score),[16],-0.207
same,glycan array binding signal (z-score),[17],-0.128
same,glycan array binding signal (z-score),[18],0.216
same,glycan array binding signal (z-score),[19],-0.12
same,glycan array binding signal (z-score),[20],-0.121
same,glycan array binding signal (z-score),[21],-0.037
same,glycan array binding signal (z-score),[22],-0.194
same,glycan array binding signal (z-score),[23],0.328
same,glycan array binding signal (z-score),[24],0.065
same,glycan array binding signal (z-score),[25],-0.11
same,glycan array binding signal (z-score),[26],0.048
same,glycan array binding signal (z-score),[27],0.124
same,glycan array binding signal (z-score),[28],-0.26
same,glycan array binding signal (z-score),[29],-0.006
same,glycan array binding signal (z-score),[30],0.376
B2,glycan array binding signal (z-score),[31],-0.35
same,glycan array binding signal (z-score),[32],-0.222
same,glycan array binding signal (z-score),[33],-0.238
same,glycan array binding signal (z-score),[34],-0.312
same,glycan array binding signal (z-score),[35],-0.264
same,glycan array binding signal (z-score),[36],-0.234
same,glycan array binding signal (z-score),[37],-0.284
same,glycan array binding signal (z-score),[38],-0.278
same,glycan array binding signal (z-score),[39],-0.287
same,glycan array binding signal (z-score),[40],-0.258
same,glycan array binding signal (z-score),[41],-0.27
same,glycan array binding signal (z-score),[42],-0.271
same,glycan array binding signal (z-score),[43],-0.297
same,glycan array binding signal (z-score),[44],-0.292
